Screens from PubChem BioAssay.
A selection: hits, their analogues and other compounds. The true share with any hit is near 9.4%.
AMA1-RON2 inh = AMA1-RON2 (P. falciparum) interaction inhibition; AlphaScreen AMA1-biotinylated RON2 peptide binding; Potency, µM (top dose mostly 58.2 µM), actives largely listed as inhibitors; 360,000 tested, 0.2% active; also: nearly all actives have a fitted effect of over 45% in size
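AMA1 (3D7) with his tag at 25 nM final met compounds first, then biotinylated RON2 peptide at 25 nM; detection used donor plus acceptor beads, 10 µg/mL apiece, read by AlphaScreen after 30 min at room temperature.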
Pf growth 48h = P. falciparum growth inhibition at 48 hours (one generation); P. falciparum luciferase growth in erythrocytes, 48 h; Potency, µM (doses to about 28.7 µM), usual class: inhibitors; 310,000 tested, 5.9% active; AID 504832
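Compounds are pin-transferred into medium, infected erythrocytes (2% hematocrit, 0.1% parasitemia final) are added, and plates sit one parasite generation at 37 C in 5% CO2. Detection reagent is then added and luminescence measured.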
Pf growth 96h = P. falciparum growth inhibition at 96 hour, primary screen for plastid delayed-death inhibitors | P. falciparum luciferase reporter growth, 96 h | Potency, µM (doses to about 28.7 µM), hits mostly inhibitors | 320,000 tested, 6.9% active
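Cell-based qHTS: luciferase-tagged P. falciparum in erythrocytes (2% hematocrit, 0.05% parasitemia final) incubated with compounds for 96 hours, 37 C, 5% CO2; luciferase detection reagent then added and luminescence measured.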
SARS PLP yeast = inhibitors of SARS-CoV papain-like protease in yeast | S. cerevisiae expressing SARS-CoV PLpro, growth rescue | Potency, µM (doses to about 32.9 µM), usual class: activators | 330,000 tested, 0.19% active | AID 485353; calls by dose curve; also: nearly all actives have a fitted effect of over 55% in size
Of the large screens only hits and unclear results are named; the others gave an inactive call. Unless noted, calls follow the shape of the dose curve; as a rule, active = well fitted curve in the direction sought with a large enough effect; inconclusive = small, poorly fitted or top-dose-only effect, or another doubt; inactive = no such curve, though single readings can be large; an effect the other way counts as inactive or inconclusive.

COc1ccc(C2=CC(c3ccc(OC)c(OC)c3)n3nnnc3N2)c(OC)c1 (stereo not drawn)	Pf growth 48h inconclusive, Pf growth 96h inconclusive
O=C(Cc1coc2ccc3ccccc3c12)NCc1ccccc1	Pf growth 96h inconclusive (no result: Pf growth 48h)
Cc1cc(NC(=O)CC2CCCC2)n(-c2nc3ccccc3[nH]2)n1	Pf growth 48h inconclusive, Pf growth 96h 5.9µM
CNc1nc(N/N=C/c2cc([N+](=O)[O-])ccc2F)nc(Nc2ccccc2)n1	none (no result: Pf growth 48h, Pf growth 96h, SARS PLP yeast)
CCOc1cc(CNCc2ccccn2)cc(Cl)c1OCC	none
Cc1ccc(C(C(=O)NCC2CCCO2)N(Cc2ccccc2)C(=O)c2ccc(-c3ccccc3)[nH]2)o1 (stereo not drawn)	Pf growth 48h 8.3µM, Pf growth 96h inconclusive
Cc1ccc(SC(C)C(=O)Nc2ccccc2C(=O)N2CCOCC2)cc1 (stereo not drawn)	none (no result: Pf growth 96h)
O=C(c1ccc(Cl)cc1)N(c1ccccn1)C1CCCCC1	none
N#Cc1ccccc1OCC(=O)Nc1cccc(S(=O)(=O)N2CCCC2)c1	Pf growth 48h inconclusive, Pf growth 96h inconclusive
COc1ccc(CCNC(=O)c2sc3nc4n(c(=O)c3c2C)CCC4)cc1	Pf growth 96h inconclusive
Cn1c2c(c(=O)n(C)c1=O)C(c1ccccc1Cl)CC(=O)N2 (stereo not drawn)	none (no result: Pf growth 48h)
O=C(c1cccn2c(=O)c3cc(Cl)ccc3nc12)N1CCOCC1	Pf growth 48h 13µM, Pf growth 96h 10µM
COc1ccc(C(c2nnnn2Cc2ccccc2)N2CCN(c3nc4ccccc4s3)CC2)cc1 (stereo not drawn)	Pf growth 48h 5.2µM (no result: Pf growth 96h)
CSc1nc(SCC(=O)NC(c2ccccc2)c2ccccc2)c2c3c(sc2n1)CN(C)CC3	AMA1-RON2 inh inconclusive, Pf growth 48h 7.4µM, Pf growth 96h 2.9µM
CCn1cnc2cc(NCc3ccccc3Cl)ccc21	Pf growth 96h 1.5µM
CN(C)c1cccc2c(S(=O)(=O)N3CCCC3)cccc12	none
CC1CCCN(CCCNC(=O)C2CC(=O)N(CCc3ccccc3)C2)C1 (stereo not drawn)	Pf growth 96h 15µM
CCOC(=O)N1CCc2c(sc3ncn(Cc4ccc(F)cc4)c(=O)c23)C1	Pf growth 48h 10µM, Pf growth 96h 5.9µM
CC12CCCC(=O)C1CCC(=Cc1ccco1)C2=O (stereo not drawn)	none (no result: Pf growth 48h, Pf growth 96h, SARS PLP yeast)
CCOC(=O)N1CCN(C(=O)Nc2sc3nc4n(c(=O)c3c2C)CCC(C)CC4)CC1 (stereo not drawn)	Pf growth 48h 11.7µM, Pf growth 96h 13.1µM
CCOC(=O)CN(C)C(=O)CCc1nnc(-c2ccsc2)o1	Pf growth 96h inconclusive
CCOc1ccccc1NC(=O)CSC1=C(C#N)C(c2ccco2)C(C(=O)Nc2nc3ccccc3s2)=C(C)N1 (stereo not drawn)	Pf growth 48h 9.3µM, Pf growth 96h inconclusive
COc1cccc(Cn2c(=O)ccc3ccccc32)c1	none
CC(C)NC(=O)[C@H](CSCc1ccccc1)N1Cc2ccccc2C1=O	none
COc1ccc(-c2cc3nc(C)cc(NCCO)n3n2)cc1	Pf growth 96h 4.7µM
CCc1cc2c(=O)n(Cc3ccco3)c(SCC(=O)N3CCCc4ccccc43)nc2s1	Pf growth 48h 9.28µM
CCc1ccc(NC(=O)C/C(C)=N/NC(=O)COc2ccccc2C)cc1	none
CC(=O)c1ccc(N2CCN(C(=O)c3ccc(C(=O)c4ccccc4)cc3)CC2)cc1	Pf growth 96h 5.22µM
COc1ccccc1N1CCN(Cc2cc3c(cc2Br)OCCO3)CC1	AMA1-RON2 inh inconclusive, Pf growth 48h inconclusive
CCOc1ccc(S(=O)(=O)N2CCCC(C(=O)NC3CCCC3)C2)cc1 (stereo not drawn)	none
c1ccc(Oc2nc(-c3cccnc3)nc3ccccc23)cc1	Pf growth 48h 10µM, Pf growth 96h inconclusive
CC(=O)c1ccc(-c2cccs2)s1	none
CC1CN(Cc2ccccn2)CCC1=O (stereo not drawn)	none
CCN1CCc2c(C#N)c(N3CCOCC3)nc(N3CCOCC3)c2C1	Pf growth 96h inconclusive (no result: Pf growth 48h)
C=C(C)c1cccc(C(C)(C)NC(=O)Nc2nnc(C(C)C)s2)c1	Pf growth 96h 11.7µM
O=C(NCCc1ccccc1)C1CCC(CNc2c(N3CCCCC3)c(=O)c2=O)CC1 (stereo not drawn)	Pf growth 96h 11.7µM
O=C(Sc1cccc2cccnc12)c1ccc(F)cc1	Pf growth 48h 6.6µM, Pf growth 96h inconclusive (no result: AMA1-RON2 inh)
CC(=O)Nc1ccc(S(=O)(=O)NC(C)c2ccccc2)cc1 (stereo not drawn)	none
O=Cc1ccc(Oc2cc(-c3ccccc3)nc(-c3ccccc3)n2)cc1	Pf growth 96h 13.1µM
O=C(c1cccc(C(=O)N(c2ccccn2)C2CCCCC2)c1)N(c1ccccn1)C1CCCCC1	Pf growth 48h 12µM
CCOC(=O)c1sc(NC(=O)CNCc2ccccn2)c(C(=O)OCC)c1C	Pf growth 48h 1.04µM, Pf growth 96h 0.415µM
C#CCOCCOCCOCCNc1nc(N2CCN(C(=O)CCCCCCCCCCNC(=O)[C@@H](CCSC)n3cc(CCO)nn3)CC2)nc(N2CCN(C(=O)CCCCCCCCCCNC(=O)[C@H](CO)n3cc(CCCCCN)nn3)CC2)n1	Pf growth 48h 1µM, Pf growth 96h inconclusive
CCOc1ccc(OCC)c(NC(=O)C2CCN(c3nn4c(=O)cc(C)nc4s3)CC2)c1	Pf growth 48h inconclusive
CC1CCCCN1CCNC(=O)c1ccc2c(c1)N(Cc1cccc(Cl)c1)C(=O)c1ccccc1S2(=O)=O (stereo not drawn)	none (no result: Pf growth 48h, Pf growth 96h, SARS PLP yeast)
CS(=O)(=O)C1=NSC2=NC(=O)/C(=C\c3ccc(OC(=O)c4ccco4)cc3)C(=N)N21	none (no result: AMA1-RON2 inh)
COc1ccc(S(=O)(=O)NCC(=O)N(CC(=O)NC(C)(C)C)Cc2cccs2)cc1	none
CCn1cc([N+](=O)[O-])c(C(=O)N2N=C(c3ccc(OC)cc3OC)CC2c2ccccc2O)n1 (stereo not drawn)	Pf growth 48h inconclusive, Pf growth 96h 10µM, SARS PLP yeast inconclusive
O=C(O)c1cc(Br)ccn1	AMA1-RON2 inh inconclusive
Cc1cccc(C)c1Nc1nnc(SCC(=O)NCc2cccs2)s1	Pf growth 96h inconclusive
CSc1ccc(C2=C/C(=C3/SC(=S)NC3=O)c3ccccc3O2)cc1	none (no result: Pf growth 48h, Pf growth 96h, SARS PLP yeast)
Cc1cc[n+](CC(=O)c2ccc(NC(=O)c3ccccc3)cc2)cc1	Pf growth 48h inconclusive
CCOc1ccc2nc(SCC(=O)NC(=O)NCc3ccco3)sc2c1	none
COc1ccc(/C=N/NC(=O)c2nn(-c3ccccc3)c(=O)c3c(N)scc23)cc1	AMA1-RON2 inh inconclusive, Pf growth 48h inconclusive, Pf growth 96h inconclusive
COC(=O)C1=C(C(=O)OC)[C@@H]2N(C)c3ccc(OC)cc3[C@@]23C[C@@H](C(=O)OC)N(C(=O)C2CCC2)C3=N1	AMA1-RON2 inh inconclusive, Pf growth 48h inconclusive
CCOC(=O)C1=C(C)NC(SCC(=O)Nc2nc(C)cs2)=C(C#N)C1c1cccs1 (stereo not drawn)	Pf growth 48h 2.1µM, Pf growth 96h inconclusive (no result: AMA1-RON2 inh)
CCCCCCOC1(c2ccccc2)OC(=O)c2ccccc21 (stereo not drawn)	Pf growth 48h 10µM, Pf growth 96h 8.3µM
CC1NC(C)(C)Cc2c1ccc1ccccc21 (stereo not drawn)	none
CCOC(=O)c1c(NC(=O)C2CCCCC2)sc2c1CCN(C(C)C)C2	Pf growth 96h 13.1µM
O=C(NCc1ccc2c(c1)OCO2)c1ccc(-n2cnnn2)cc1	Pf growth 96h 1.7µM
Cc1nc(Cc2ccc(OC(C)C)cc2)[nH]c(=O)c1CC(=O)O	none
O=S(=O)(c1ccc(F)cc1)N(CCO)CC(O)Cn1c2ccccc2c2ccccc21 (stereo not drawn)	Pf growth 48h 15µM, Pf growth 96h inconclusive
